Measured values: PubChem BioAssay

Test: blockers of RIG-like receptor reporter activation – cell-based, Sendai virus stimulus, luciferase, 10K MLSCN set, TLR/RLR signaling modifier project, primary screen (AID 602276);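 further: firefly luciferase from ISG56 promoter only with Renilla not read in this screen; 0% = Sendai virus plus DMSO and 100% = medium plus DMSO without virus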
Conditions: HEK293 RL24 IRF3 luciferase reporter, at 10 µM, active compounds read high;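 active means inhibition at or above 50% at 10 µM; inactive means inhibition below 50%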

inhibition, inactive:
O=C(OCc1nnc(-c2ccccc2)o1)c1ccc(S(=O)(=O)NCc2ccco2)cc1 -7.1%
CCOC(=O)CSc1nnc(CNC(=O)c2cccs2)n1-c1cc(OC)ccc1OC 0.513%
CCn1c2ccccc2c2cc(NC(=O)Cc3ccc(S(=O)(=O)N4CCOCC4)s3)ccc21 25.9%
Cn1c2c(c(=O)[nH]c1=O)C(NC(=O)c1ccco1)(C(F)(F)F)C(=O)N2 (stereo not given) -2.84%
Cn1c(CCCNC(=O)c2ccccc2)nc2ccccc21 13.2%
Cc1ccccc1N(CC(=O)NCC1CCCO1)C(=O)C1(C)CC(=O)N=C2C=CC=CN21 (stereo not given) 3.63%
O=C(CSc1nnnn1-c1ccccc1)Nc1nsc(-c2ccc(Cl)cc2)n1 15.4%
COc1ccccc1N1CCN(CCCNC(=O)Nc2ccccc2)CC1 15.3%
CS(=O)(=O)N1CCN(CC2CC3C=CC2C3)CC1 (stereo not given) 14.1%
COc1ccc(-n2ncc3c(NCc4ccc5c(c4)OCO5)ncnc32)cc1 -4.14%
O=S(=O)(NCCc1csc(-c2ccccc2)n1)c1ccc2c(c1)OCCO2 14.6%
c1ccc(CC2CCN(Cc3nc(-c4ccccc4)no3)CC2)cc1 5.55%
CCC(NS(=O)(=O)c1ccc(C)cc1)C(=O)N1CCC2(O)CCCCC2C1 (stereo not given) 0.0772%
O=C(CSc1nnnn1Cc1ccccc1)Nc1ccc2c(c1)OCO2 1.63%
COc1cccc(-n2c(C)nc3c(cnn3-c3ccc(Cl)cc3)c2=O)c1 -4.02%
